# In PubChem BioAssay (NCI):
# This is part of a sample that, as a whole, favours compounds with a hit. Of some 79,000 tested, about 15% had one in any assay. Unmarked numbers belong to inactive results. Activity calls are given as the source filed them. Rule as the data show it: active = growth inhibition above about 70%; inactive = the rest.
# Legend:
# [1] = NCI Yeast Anticancer Drug Screen. Data for the mec2-1 strain (AID 157); conditions: S. cerevisiae mec2-1 strain, hits give high values
# Procedure, shortened: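 Vehicle-treated cultures served as reference for growth inhibition of compound-exposed mec2-1 yeast.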
# [2] = NCI Yeast Anticancer Drug Screen. Data for the rad14 strain (AID 159);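 also: 0% = growth of vehicle-treated control cultures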; conditions: S. cerevisiae rad14 strain growth inhibition, hits give high values
# Procedure, shortened: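 Here, inhibition of yeast growth was measured after compound exposure, using a strain with a genetic defect in DNA damage repair and vehicle-treated cultures as the reference.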
# [3] = NCI Yeast Anticancer Drug Screen. Data for the sgs1 mgt1 strain (AID 161);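 also: 0% = growth of cultures given vehicle only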; conditions: S. cerevisiae sgs1 mgt1 strain, hits give high values
# Procedure, shortened: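 Genetically altered yeast, compound exposure, growth inhibition relative to vehicle.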
# [4] = NCI Yeast Anticancer Drug Screen. Data for the cln2 rad14 strain (AID 165);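 also: 0% = growth equal to vehicle treated cultures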; conditions: S. cerevisiae cln2 rad14 strain, hits give high values
# Procedure, shortened: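 Each compound was tested on cln2 rad14 yeast. Inhibition of growth was calculated against vehicle-exposed controls.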
# [5] = NCI Yeast Anticancer Drug Screen. Data for the bub3 strain (AID 167); conditions: S. cerevisiae bub3 mutant strain, hits give high values
# Procedure, shortened: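 Whole-cell yeast assay. The mutant strain was incubated with compounds, and growth inhibition was determined by comparison with vehicle-treated cells.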
# [6] = NCI Yeast Anticancer Drug Screen. Data for the mlh1 strain (AID 171);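 also: 0% = growth of vehicle-treated control cultures of the same strain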; conditions: S. cerevisiae mlh1 strain growth inhibition, hits give high values
# Procedure, shortened: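 Vehicle-normalised growth inhibition of a repair- or checkpoint-altered yeast strain following compound treatment.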
# [7] = NCI Yeast Anticancer Drug Screen. Data for the sgs1 strain (AID 173);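 also: 0% = growth of vehicle-only control cultures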; conditions: S. cerevisiae sgs1 mutant, hits give high values
# Procedure, shortened: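 Screen format: yeast with repair or checkpoint alterations, compound exposure, growth read relative to vehicle.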
# [8] = NCI Yeast Anticancer Drug Screen. Data for the mlh1 rad18 strain (AID 175); conditions: S. cerevisiae mlh1 rad18 strain growth inhibition, hits give high values
# Procedure, shortened: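 Vehicle-treated cultures served as the reference for growth inhibition in a yeast strain carrying DNA damage repair alterations exposed to each compound.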
# [9] = NCI Yeast Anticancer Drug Screen. Data for the rad18 strain (AID 177); conditions: S. cerevisiae rad18 mutant growth inhibition, hits give high values
# Procedure, shortened: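 Test articles were incubated with altered yeast defective in DNA damage repair. Results are given as inhibition of growth versus vehicle.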
# [10] = NCI Yeast Anticancer Drug Screen. Data for the rad52 strain (AID 147);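 also: 0% = growth of vehicle-treated control cultures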; conditions: S. cerevisiae rad52 mutant growth inhibition, hits give high values
# Procedure, shortened: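 Vehicle-treated cultures served as the reference for growth inhibition of compound-exposed yeast bearing a DNA repair mutation.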
# [11] = NCI Yeast Anticancer Drug Screen. Data for the wt1 strain (AID 149);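 also: 0% = growth of vehicle-treated wt1 cultures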; conditions: S. cerevisiae wt1 strain (SPY 50644) growth inhibition, hits give high values
# Procedure, shortened: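 Measured: growth of wt1 yeast under compound versus vehicle treatment, reported as inhibition.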
# [12] = NCI Yeast Anticancer Drug Screen. Data for the rad50EPP+ strain (AID 151);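 also: 0% = growth of vehicle-treated control cultures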; conditions: S. cerevisiae rad50 mutant strain, hits give high values
# Procedure, shortened: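 In this screen, rad50EPP+ yeast were exposed to compounds. Growth inhibition was scored against vehicle-treated controls.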
# [13] = NCI Yeast Anticancer Drug Screen. Data for the mgt1 strain (AID 153); conditions: S. cerevisiae mgt1 mutant growth inhibition, hits give high values
# Procedure, shortened: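 mgt1 strain exposed; growth vs vehicle control recorded as inhibition.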
# [14] = NCI Yeast Anticancer Drug Screen. Data for the rad50 strain (AID 155);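 also: 0% = growth of vehicle-only cultures of the same strain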; conditions: S. cerevisiae rad50 strain growth inhibition, hits give high values
# Procedure, shortened: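 Growth of the mutant yeast was measured after compound exposure and referenced to vehicle-treated cultures.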
# [15] = NCI Yeast Anticancer Drug Screen. Data for the CLN2oe strain (AID 163);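 also: 0% = growth of vehicle-only control cultures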; conditions: S. cerevisiae CLN2oe strain, hits give high values
# Procedure, shortened: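 Inhibition relative to vehicle-treated yeast is reported. Cells: strain with genetic alteration in cell-cycle control, grown with compound.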
# [16] = NCI Yeast Anticancer Drug Screen. Data for the wt2 strain (AID 169);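 also: 0% = growth of vehicle-treated yeast cultures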; conditions: S. cerevisiae wt2 strain growth inhibition, hits give high values
# Procedure, shortened: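 Inhibition of yeast growth was determined after compound treatment, normalised to controls receiving only vehicle.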
# [17] = at 5.0 µM (retest, dose inferred, filed as 0.5)
# [18] = at 50.0 µM (retest, dose inferred, filed as 5.0)
structure (smiles),measurement,setting,value
O=C(/C=N/O)Nc1cc(Cl)c(Cl)cc1Cl,growth inhibition,[1]; [17],55%
same,growth inhibition,[1]; at 11.0 µM,-26%
same,growth inhibition,[1]; at 33.0 µM,-3%
same,growth inhibition,[1]; [18],98% (active)
same,growth inhibition,[1]; at 50.0 µM,65%
same,growth inhibition,[1]; at 100.0 µM,43%
same,growth inhibition,[2]; at 1.2 µM,-39%
same,growth inhibition,[2]; at 3.7 µM,-31%
same,growth inhibition,[2]; at 11.0 µM,-32%
same,growth inhibition,[2]; at 33.0 µM,23%
same,growth inhibition,[2]; at 100.0 µM,75% (active)
same,growth inhibition,[3]; [17],-12%
same,growth inhibition,[3]; [18],84% (active)
same,growth inhibition,[4]; [17],67%
same,growth inhibition,[4]; [18],77% (active)
same,growth inhibition,[5]; at 1.2 µM,-32%
same,growth inhibition,[5]; at 3.7 µM,-27%
same,growth inhibition,[5]; [17],17%
same,growth inhibition,[5]; at 11.0 µM,-21%
same,growth inhibition,[5]; at 33.0 µM,8%
same,growth inhibition,[5]; [18],89% (active)
same,growth inhibition,[5]; at 100.0 µM,57%
same,growth inhibition,[6]; at 1.2 µM,-34%
same,growth inhibition,[6]; at 3.7 µM,-26%
same,growth inhibition,[6]; at 11.0 µM,-9%
same,growth inhibition,[6]; at 33.0 µM,37%
same,growth inhibition,[6]; at 100.0 µM,79% (active)
same,growth inhibition,[7]; at 1.2 µM,-55%
same,growth inhibition,[7]; at 3.7 µM,-31%
same,growth inhibition,[7]; at 11.0 µM,-36%
same,growth inhibition,[7]; at 33.0 µM,28%
same,growth inhibition,[7]; at 100.0 µM,67%
same,growth inhibition,[8]; [17],36%
same,growth inhibition,[8]; [18],99% (active)
same,growth inhibition,[8]; at 50.0 µM,47.2%
same,growth inhibition,[9]; at 1.2 µM,-28%
same,growth inhibition,[9]; at 3.7 µM,-18%
same,growth inhibition,[9]; at 11.0 µM,-12%
same,growth inhibition,[9]; at 33.0 µM,36%
same,growth inhibition,[9]; at 100.0 µM,78% (active)
Cc1ccc(Nc2n[nH]c(=S)s2)cc1,growth inhibition,[10]; at 1.2 µM,-2%
same,growth inhibition,[10]; at 3.7 µM,2%
same,growth inhibition,[10]; at 11.0 µM,6%
same,growth inhibition,[10]; at 33.0 µM,74% (active)
same,growth inhibition,[10]; at 100.0 µM,94% (active)
same,growth inhibition,[11]; at 1.2 µM,-21%
same,growth inhibition,[11]; at 3.7 µM,-12%
same,growth inhibition,[11]; at 11.0 µM,-19%
same,growth inhibition,[11]; at 33.0 µM,35%
same,growth inhibition,[11]; at 100.0 µM,92% (active)
same,growth inhibition,[12]; at 1.2 µM,-13%
same,growth inhibition,[12]; at 3.7 µM,-10%
same,growth inhibition,[12]; at 11.0 µM,-11%
same,growth inhibition,[12]; at 33.0 µM,6%
same,growth inhibition,[12]; at 100.0 µM,68%
same,growth inhibition,[13]; at 1.2 µM,-6%
same,growth inhibition,[13]; at 3.7 µM,-5%
same,growth inhibition,[13]; at 11.0 µM,-3%
same,growth inhibition,[13]; at 33.0 µM,65%
same,growth inhibition,[13]; at 100.0 µM,94% (active)
same,growth inhibition,[14]; at 1.2 µM,5%
same,growth inhibition,[14]; at 3.7 µM,-1%
same,growth inhibition,[14]; [17],44%
same,growth inhibition,[14]; at 11.0 µM,0%
same,growth inhibition,[14]; at 33.0 µM,72% (active)
same,growth inhibition,[14]; [18],80% (active)
same,growth inhibition,[14]; at 50.0 µM,87% (active)
same,growth inhibition,[14]; at 100.0 µM,93% (active)
same,growth inhibition,[1]; at 1.2 µM,-13%
same,growth inhibition,[1]; at 3.7 µM,-29%
same,growth inhibition,[1]; [17],39%
same,growth inhibition,[1]; at 11.0 µM,-27%
same,growth inhibition,[1]; at 33.0 µM,13%
same,growth inhibition,[1]; [18],55%
same,growth inhibition,[1]; at 50.0 µM,86% (active)
same,growth inhibition,[1]; at 100.0 µM,93% (active)
same,growth inhibition,[2]; at 1.2 µM,-14%
same,growth inhibition,[2]; at 3.7 µM,-28%
same,growth inhibition,[2]; at 11.0 µM,-11%
same,growth inhibition,[2]; at 33.0 µM,81% (active)
same,growth inhibition,[2]; at 100.0 µM,95% (active)
same,growth inhibition,[3]; [17],1%
same,growth inhibition,[3]; [18],91% (active)
same,growth inhibition,[15]; at 1.2 µM,11%
same,growth inhibition,[15]; at 3.7 µM,2%
same,growth inhibition,[15]; at 11.0 µM,3%
same,growth inhibition,[15]; at 33.0 µM,40%
same,growth inhibition,[15]; at 100.0 µM,91% (active)
same,growth inhibition,[4]; [17],60%
same,growth inhibition,[4]; [18],94% (active)
same,growth inhibition,[5]; at 1.2 µM,1%
same,growth inhibition,[5]; at 3.7 µM,-12%
same,growth inhibition,[5]; [17],45%
same,growth inhibition,[5]; at 11.0 µM,-3%
same,growth inhibition,[5]; at 33.0 µM,53%
same,growth inhibition,[5]; [18],91% (active)
same,growth inhibition,[5]; at 100.0 µM,93% (active)
same,growth inhibition,[16]; at 1.2 µM,-12%
same,growth inhibition,[16]; at 3.7 µM,-6%
same,growth inhibition,[16]; at 11.0 µM,-17%
same,growth inhibition,[16]; at 33.0 µM,47%
same,growth inhibition,[16]; at 100.0 µM,92% (active)
same,growth inhibition,[6]; at 1.2 µM,-10%
same,growth inhibition,[6]; at 3.7 µM,-34%
same,growth inhibition,[6]; at 11.0 µM,-23%
same,growth inhibition,[6]; at 33.0 µM,29%
same,growth inhibition,[6]; at 100.0 µM,92% (active)
same,growth inhibition,[7]; at 1.2 µM,-34%
same,growth inhibition,[7]; at 3.7 µM,-36%
same,growth inhibition,[7]; at 11.0 µM,-25%
same,growth inhibition,[7]; at 33.0 µM,41%
same,growth inhibition,[7]; at 100.0 µM,88% (active)
same,growth inhibition,[8]; [17],36%
same,growth inhibition,[8]; [18],60%
same,growth inhibition,[8]; at 50.0 µM,85.7% (active)
same,growth inhibition,[9]; at 1.2 µM,-17%
same,growth inhibition,[9]; at 3.7 µM,-10%
same,growth inhibition,[9]; at 11.0 µM,0%
same,growth inhibition,[9]; at 33.0 µM,80% (active)
same,growth inhibition,[9]; at 100.0 µM,94% (active)
